In the library only some 6.6% were active in any assay of this set; here they are far more common.
PMK inhibit: S. pneumoniae PMK inhibitors, primary screen, biochemical, mevalonate pathway, pilot trial included. purified PMK, PK/LDH-coupled NADH absorbance 340 nm. inhibition, % at 10 µM. 0.49% of 65,000 active. AID 539, 2006;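 active = top-ranked compounds by inhibition in the single 10 µM screen, taking a fixed number of the strongest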;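 also: 0% = full reaction with DMSO carrier and 100% = background rate without enzyme reaction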
Spn MK inh: S. pneumoniae MK inhibitors, primary screen, biochemical, PK/LDH-coupled NADH absorbance | mevalonate kinase [Streptococcus pneumoniae D39] | purified MK, PK/LDH-coupled NADH absorbance 340 nm | inhibition, % at 10 µM | 0.48% of 65,000 active | AID 555, 2006;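 active = ranked among the strongest by inhibition in the single 10 µM screen, a fixed top-ranked set picked for dose follow-up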
NADH coupling: inhibitors of PK/LDH coupling enzymes, profiling panel, artefact control, biochemical, MLSMR library | coupled PK/LDH NADH assays, four targets | IC50, µM (titrated, usually from 10 µM), without a hit: top-dose inhibition | 0.02% of 65,000 active;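 active = single-dose screening hits from any of four coupled enzyme assays that gave an IC50 when retested across doses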;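 also: the DPM-DC format reads NADH fluorescence rather than 340 nm absorbance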
Autofluor 339: intrinsic fluorescence of library compounds, ex339/em460 – biochemical, MLSMR library, data from DPM-DC assay, artefact control, profiling panel; compound autofluorescence, ex339/em460 nm, NADH buffer; active compounds read high; 1 = no-compound wells, NADH background; fluorescence fold increase at 10 µM; 5.5% of 65,000 active; AID 709, 2007;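 active = at 10 µM, mean starting fluorescence two-fold or more over control wells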;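 also: signal is the first read of a kinetic run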
DPM-DC inhibit: S. pneumoniae DPM-DC inhibitors, primary screen, biochemical, PK/LDH-coupled NADH fluorescence; diphosphomevalonate decarboxylase (Streptococcus pneumoniae D39); purified DPM-DC; calls only at 10 µM; 0.49% of 65,000 active;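 active = the 320 compounds with the highest percent inhibition in the single-dose primary screen, excluding strongly autofluorescent ones, cut at about 32% in these data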;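 also: kinetic rate of NADH fluorescence loss reporting ADP formed by the decarboxylase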
* = called active by the depositor; i = inactive; . = no result shown; + = active, no number.

SMILES	PMK inhibit	Spn MK inh	NADH coupling	Autofluor 339	DPM-DC inhibit
O=C(Nc1ccc(N2CCOCC2)cc1)C1CCCN(S(=O)(=O)c2cccc(C(F)(F)F)c2)C1 (stereo unspecified)	18	0	6%	1	i
CCN(CC)CCCNc1cc2n(c(=O)n1)CCc1cc(OC)c(OC)cc1-2	15	10	13%	4*	.
COCC(=O)N(C)c1nnc(-c2cnc(C)cn2)s1	32*	0	15%	1.6	i
C=CCn1c(=N)c(C(=O)NCCCOC)cc2c(=O)n3cc(C)ccc3nc21	9	0	5%	3.8*	.
CCN(Cc1ccccc1)C(=O)Cn1cc2c(n1)CCCC2	3	2	2%	1.1	i
COc1ccc(C(=O)NC(C)c2nnc(SCC(=O)Nc3nc4ccccc4s3)n2C)cc1 (stereo unspecified)	9	4	5%	1.1	i
O=C1CSC(c2cn(-c3ccccc3)nc2-c2cc3ccccc3oc2=O)N1Cc1ccco1 (stereo unspecified)	14	7	11%	5*	.
Cc1ccc(C(=O)OCc2cn3ccccc3n2)cc1	5	1	2%	1.1	i
CC(=O)Nc1ccc2nc(-c3ccccn3)[nH]c2c1	12	4	8%	3.7*	.
CCOC(=O)c1cc2c(=O)n3cccc(C)c3nc2n(Cc2ccccc2Cl)c1=N	9	7	7%	1.9	i
COc1ccc2[nH]c3c(N4CCN(Cc5ccc6c(c5)OCO6)CC4)ncnc3c2c1	0	9	5%	2.3*	.
CCOc1cc2[nH]c(=O)n(CCCCC(=O)NC3CCCCC3)c(=O)c2cc1OCC	2	3	5%	2.5*	i
CCOC(=O)c1[nH]c2cc(OC)c(OC)cc2c1NC(=O)CN(C)C1CCCCC1	14	11	13%	3.7*	.
O=C(NC1CCCc2ccccc21)C1CCN(c2c3c(nc4ncnn24)CCC3)CC1 (stereo unspecified)	6	5	6%	4.7*	.
Cc1ccc(SC(C)c2nc(-c3cccnc3)no2)cc1 (stereo unspecified)	0	4	4%	1.1	i
CC(C)OC(=O)C1C(=O)CC(C)(O)C(C(=O)OC(C)C)C1c1cccc(O)c1 (stereo unspecified)	6	0	4%	1.1	i
CCCCC(=O)NC(Nc1nc(C2CC2)cs1)(C(=O)OCC)C(F)(F)F (stereo unspecified)	9	3	8%	0.95	i
O=C(N=C1SCC(=O)N1c1ccccc1Cl)c1ccco1	0	0	0%	1.1	i
O=C(c1ccco1)N1CCN(S(=O)(=O)c2cccc(C(F)(F)F)c2)CC1	1	2	1%	1.1	i
O=C(Nc1ccc2nc(-c3ccco3)c(-c3ccco3)nc2c1)N1CCCCCC1	9	16	19%	2.7*	+
Cc1nn(-c2ccccc2)c2sc(-c3n[nH]c(=S)o3)cc12	10	2	6%	3.9*	.
COC(=O)c1sc2nc(N3CCCCC3)c3c(c2c1N)CC(C)(C)N(C)C3	2	0	1%	2.3*	.
Cc1nc2c3ccccc3[nH]c(=O)n2n1	5	5	3%	1.1	i
CC(C)NC(=O)c1cc2c(-c3ccc(Cl)cc3)nn(C)c2s1	9	5	9%	1.6	i
CCOC(=O)C1CCN(C(=O)c2cn(CCOC)c(=O)c3c2c2ccccc2n3C)CC1	9	4	7%	4.9*	.
SMILES	PMK inhibit	Spn MK inh	NADH coupling	Autofluor 339	DPM-DC inhibit
COc1ccc(NC(=O)COc2ccccc2)c(OC)c1	4	10	2%	1	i
CCOc1ccc(OCC)c(NC(=O)CCn2cccc2)c1	12	2	5%	1.1	i
CCOC(=O)c1[nH]c(C)c(/C(O)=C2\C(=O)C(=O)N(CCCN(C)C)C2c2cccnc2)c1C (stereo unspecified)	9	10	6%	1	i
COCCN(CCOC)c1cc(C)c(C#N)c2nc3ccccc3n12	13	6	10%	3.8*	.
COCCNC(=O)c1cc2c(-c3ccccc3F)nn(C)c2s1	13	12	7%	2*	i
COc1ccccc1-c1nc(C#N)c(N2CCN(c3ccccc3)CC2)o1	14	14	4%	1.7	i
CC(C)(C)NC(=O)c1ccccc1-c1nc(-c2ccccc2Cl)no1	15	8	8%	1.1	i

Compound activity from PubChem.
